Hit rate of the full screen: of about 38,000 compounds, about 1,200 (3.2%) showed an effect of 50% or more. The median lay at about -58%. The list comes from a sample in which strong results are over-represented; it also holds similar structures and randomly drawn compounds.

The experiment deals with Plasmodium falciparum. The experiment is described as follows: Calibr Malaria Delayed Death Assay SOP. The class given is functional, organism-based. The arrangement: scale not given: in the data most compounds retested in dose-response had high values. To be noted: concentration 4.99e-06 (unit not given; other assays of the set use mol/L).
For the compound `CCN1CCC(CNCc2c[nH]nc2C(C)(C)C)C1.Cl` (configuration not stated), the “Percent Effect” value was -150.6%. As to `Cc1cc(C)c2nc(C)cc(C(=O)NC(C)c3nnn[nH]3)c2c1` (configuration not stated), the “Percent Effect” value was -3.579%.

On to `Cc1noc(C)c1CNCC1CCN(CC(O)c2ccccc2)CC1` (configuration not stated), for which the “Percent Effect” value came out at 41.75%. Take `CCOC(=O)N1CCN(C(=O)CCn2ccc3c(OC)cccc32)CC1`: the “Percent Effect” value is -55.78%. Consider `CN(CC1CCN(CCO)CC1)CC(O)c1ccc(F)cc1` (configuration not stated), for which the “Percent Effect” value is 68.91%.

On to `CNC(=O)[C@H]1C[C@@H]2CN(C(=O)c3cccnc3)C[C@@H]2N1S(C)(=O)=O.O=C(O)C(F)(F)F`, for which the “Percent Effect” value is recorded as -51.87%. `CCc1ccccc1OCCN(C)C(=O)CN1CCCC1`: the “Percent Effect” value came to 75.23%. Take `O=C(c1scc2c1OCCO2)N1CCOC(Cc2ccc(F)cc2)C1` (configuration not stated): the “Percent Effect” value is -16.04%. On to `O[C@@H]1CN(CC2=Cc3cc(Cl)ccc3OC2)CC[C@H]1N1CCCCCC1`, for which the “Percent Effect” value is recorded as -10.35%. Next, `Cc1ccc(CN2CCC3(CCCN(S(C)(=O)=O)C3)C2)o1` (configuration not stated): -70.82%; `Cc1cc(CN2CCC(c3nccn3C(C)C)CC2)ccc1F`: 18.24%; `CCN1CCC2(CC1)CC(COC)N(Cc1csc(C)n1)C2.O=C(O)C(F)(F)F.O=C(O)C(F)(F)F` (configuration not stated): -25.47%.

With `CN(Cc1nnc(C2CC2)n1C)S(=O)(=O)Cc1ccccc1F`, the “Percent Effect” value was -39.05%. Turning to `Cc1cc(CN2CCN(c3ccnc(-c4ccccc4)n3)CC2)no1`, the “Percent Effect” value is given as -117.2%. Consider `CCc1ccc(CN2CCNC(C(=O)N3CCN(C)CC3)C2)o1` (configuration not stated), for which the “Percent Effect” value turned out to be -22.63%. For `Cc1cc(CN(C)C(=O)C(c2ccccc2)N2CCSCC2)no1` (configuration not stated), the “Percent Effect” value is recorded as -62.62%. As to `c1csc(CN2CCCN(c3ccc(Cn4ccnc4)cn3)CC2)c1`, the “Percent Effect” value is reported as -41.75%. `CCC[C@H]1CN(S(=O)(=O)c2cc(C)ccc2C)C[C@@H]1N`: the “Percent Effect” value is listed as 67.41%. The value for `O=C(c1ccc(F)c(F)c1)N1CCCC1CN1CCCC1` (configuration not stated) was -45.59%. Next, `NC(=O)c1ccc(CN2CCCC(N3CCCCCC3)C2)cc1` (configuration not stated): -140%; `Cn1cc(C2CC(=O)NC23CCN(C(=O)C2CC=CC2)CC3)cn1` (configuration not stated): -79.79%. For the compound `Cc1ccc(C(CNCC2CC2)N2CCOCC2)s1` (configuration not stated), the “Percent Effect” value is listed as 23.83%. Take `CS(=O)(=O)NC[C@H]1Cn2c(-c3ccccc3)cnc2CO1`: the “Percent Effect” value is reported as -22.21%. Turning to `O=S(=O)(C1CC1)N1CC[C@H](OCC2CC2)[C@@H]1Cc1ccncc1`, the “Percent Effect” value is -74.15%. For the compound `Cc1cnn(CC2CCCCN2Cc2ncc(C(C)(C)C)o2)c1` (configuration not stated), the “Percent Effect” value is on record as 9.696%. Regarding `COc1cccc2c1OCC(Cc1cc(C(N)=O)ccn1)C2` (configuration not stated), the “Percent Effect” value is given as -54.91%. Consider `O=C(NC1CCN(CC2CC2)C1)c1ccc(C(=O)c2cc[nH]c2)cc1` (configuration not stated), for which the “Percent Effect” value is recorded as -13.77%. The value for `Cc1cc(C[C@@H]2CCC[C@H]2NCc2ccccc2F)on1.O=C(O)CC(O)(CC(=O)O)C(=O)O` was -9.902%. With `CC(=O)NCCNC(=O)CN1CCCC1c1c(C)nn(C)c1C` (configuration not stated), the “Percent Effect” value is given as -114%. The value for `Cc1cc(NC(=O)CN2CCCCC2Cn2nc(C)nc2C)on1` (configuration not stated) was -33.53%.

Turning to `CCCn1nc2c(cc1=O)CN(Cc1nc(-c3ccoc3)no1)CC2`, the “Percent Effect” value was -48.33%. The value for `CCc1ccc(S(=O)(=O)N2Cc3c(CN(C)C)nn(C)c3C2)cc1.O=C(O)C(F)(F)F` was 62.16%. For the compound `Cc1ccc(CNC(=O)CNCC2CCN(CCO)CC2)s1`, the “Percent Effect” value is listed as -48.54%. Next, `Cn1cnc2c(N3CCCC3)nc(C3CCN(CC4CC4)CC3)cc21.O=C(O)C(F)(F)F.O=C(O)C(F)(F)F`: 68.79%. The value for `COc1ccc(CN2C[C@@H]3COC[C@@H](N4CCN(C)CC4)[C@@H]3C2)cc1.O=C(O)C(F)(F)F.O=C(O)C(F)(F)F.O=C(O)C(F)(F)F` was 72.48%; that for `COCC(O)CNc1ccc(C#N)cc1C(F)(F)F` (configuration not stated) was -11.9%; that for `CC(Nc1ncnc2c1CCNC2)c1ccc2c(c1)CCCC2` (configuration not stated) was 70.15%. `Cc1ccc(-c2nc(CN3CCCC(Cn4cncn4)C3)co2)cc1` (configuration not stated): the “Percent Effect” value was -95.97%. In the case of `CC[C@H](C)[C@H](N)C(=O)Nc1nc(-c2cnc(N3CCOCC3)nc2)cs1`, the “Percent Effect” value turned out to be -43.38%. Turning to `Cc1cccc(N2CC[C@H]3[C@H](CO[C@@H]3CN(C)Cc3ccco3)C2)n1.O=C(O)C(F)(F)F.O=C(O)C(F)(F)F`, the “Percent Effect” value is recorded as 3.761%. As for `Cc1cccc(CNC2CCN(CCc3ccncc3)CC2)c1C`, the “Percent Effect” value turned out to be 75.22%. As for `CCc1cnc(C)nc1NCCN1CCCCCC1`, the “Percent Effect” value is given as 42.39%. Turning to `CCCOc1ccccc1CN[C@@H]1CCC[C@H]1Cc1cc(C)no1.O=C(O)CC(O)(CC(=O)O)C(=O)O`, the “Percent Effect” value is 84.13%. Next, `Cc1cccc(NC(=O)C2CSc3ncc(C)c(=O)n3C2)n1` (configuration not stated): -106.9%; `O=C(Nc1cccc2c1CCCC2)c1cccnc1N1CCCNCC1`: 53.52%; `CCc1ccc(NC(=O)N2C[C@H]3C[C@H](C(=O)NC(C)C)[C@@H](C2)O3)cc1`: 25.32%. On to `CC(C)n1nc(CN(C)C)c2c1CN(CC1CC1)CC2.O=C(O)C(F)(F)F.O=C(O)C(F)(F)F`, for which the “Percent Effect” value is listed as -96.94%.

For the compound `Cc1ccnn1CCN1CCCC2(CCC(=O)N(C3CCCC3)C2)C1` (configuration not stated), the “Percent Effect” value is -99.39%. Next, `CC(C)CNC(=O)CSC1CCc2ccccc2NC1=O` (configuration not stated): -170.7%; `COc1ccccc1OCCC(=O)NC1CCc2nc(C)cn2C1` (configuration not stated): -82.15%; `Cc1c(CN(C)c2cc(C3CCCNC3)ncn2)[nH]c2ccccc12` (configuration not stated): 11.41%. `CN(C)C(C(=O)N1CC(Oc2ccccc2F)C1)c1ccc(F)cc1` (configuration not stated): the “Percent Effect” value is recorded as 62.88%. As for `CC(C)Cn1ncc(C(=O)NS(=O)(=O)C2CCCC2)c1C1CC1`, the “Percent Effect” value is -142.6%. `CC(C)NC(=O)CN1CCN(CC2CCOc3ccccc3C2)CC1` (configuration not stated): the “Percent Effect” value is given as -22.48%.

With `CNC(=O)[C@H]1C[C@@H]2CN(C(=O)NCCc3ccccc3)C[C@H]1O2`, the “Percent Effect” value was -57.69%. For `CC(C)CCNC(=O)NC(C)c1nncn1C` (configuration not stated), the “Percent Effect” value was -95.25%. The value for `O=C(O)C(F)(F)F.OCCN1CCC(F)(F)C2(CCN(c3cnccn3)C2)C1` (configuration not stated) was -58.35%; that for `CC(C)c1nccn1C1CCCN(C(=O)CCCc2ccccn2)C1` (configuration not stated) was -134.4%; that for `Cc1nnc2n1CCN(CCCS(=O)(=O)c1ccccc1)C2` was -71.81%. The value for `CN(C)S(=O)(=O)N1C[C@@H]2COC[C@]2(COc2ccccn2)C1.O=C(O)C(F)(F)F` was -16.81%.

For `COc1ccc(-c2noc(CN3CC(n4cc(C)cn4)C3)n2)cc1`, the “Percent Effect” value is reported as -35.96%. For `N#Cc1cc(F)c(NCc2ccc(F)cc2)c(F)c1`, the “Percent Effect” value is listed as -56.06%. For the compound `CC[C@H](C)[C@H](NC(=O)c1cccc(-n2cnnn2)c1)C(=O)OC`, the “Percent Effect” value is listed as -118.3%. Take `Cn1cc(-c2cnc(N3CCOCC3)nc2)cc1C(=O)NCCC#N.O=C(O)C(F)(F)F`: the “Percent Effect” value is on record as -137.7%. Take `Cc1cc2nc(SCC(=O)N3CCOCC3)n(CC(C)C)c(=O)c2[nH]1`: the “Percent Effect” value is -82.87%. As for `Cc1cc(C)c2cc(CNC3CCCCC3)c3nn(C)c(=O)n3c2c1`, the “Percent Effect” value worked out at 78.75%. For `CCOc1ncccc1CNC(=O)c1cc(C)on1`, the “Percent Effect” value is reported as -34.12%. In the case of `CN(C)[C@H]1CCN(c2ccnc(C(=O)NCc3ccco3)c2)C1`, the “Percent Effect” value is listed as -104.8%. `CNS(=O)(=O)c1cccc(C(C)NCc2ccco2)c1` (configuration not stated): the “Percent Effect” value stood at 0.2758%. For the compound `CC(C)(C#N)c1ccccc1CN(CCO)Cc1ccsc1`, the “Percent Effect” value was -17.47%. Next, `Cc1ccc(CN(C)C(=O)c2n[nH]c(N)c2-c2ccccc2)o1`: -66.55%; `CCc1ncc(CN2CCC(CCc3ccccc3)CC2)cn1`: 5.724%; `O=c1c2ccc(Cl)cc2ncn1CCCN1CCCCC1CO` (configuration not stated): -12.14%. The value for `OCC1CCCCN1CCn1ccnc1-c1nc2ccccc2[nH]1` (configuration not stated) was 10.13%. As to `Cc1nc2sccn2c1CNc1ccc(C(=O)O)cc1`, the “Percent Effect” value was -70.26%. As to `CCCn1ncc(CN2C[C@@H]3CCCN3C[C@@H]2Cc2ccccc2)c1C`, the “Percent Effect” value is given as 62.1%. Turning to `O=C(c1cccc(CO)n1)N1CCCC1c1nc2cc(F)ccc2[nH]1` (configuration not stated), the “Percent Effect” value is -67.52%. Regarding `Cn1ccnc1CNC1CCCOc2c1ccc1ccccc21` (configuration not stated), the “Percent Effect” value is listed as 76.31%.

`CC(NCC1CCN(CCO)CC1)c1ccc(F)c(Cl)c1` (configuration not stated): the “Percent Effect” value came out at 83.31%. For `OC1CCN(Cc2ccc(CNc3ncc(Cl)cc3F)cc2)CC1`, the “Percent Effect” value was 26.38%.

Regarding `CN(Cc1ccccc1)CC(C)(C)NC(=O)c1ccon1`, the “Percent Effect” value was -38.2%. For the compound `CCC(=O)NC(c1cccnc1)c1cc(C)ccc1C` (configuration not stated), the “Percent Effect” value is listed as -105.8%.

`O=C(CCO)N1CCC2(CCc3ccc(-c4ccoc4)cc32)CC1`: the “Percent Effect” value is -85.78%.

Regarding `O=C(c1ccccc1)N1CC[C@H]2C[C@H](c3nccs3)O[C@@H]2C1`, the “Percent Effect” value was -4.41%. Next, `CNS(=O)(=O)CCCN1CCCN(Cc2ccccc2)CC1C` (configuration not stated): 57.31%; `Cc1cccc(NC(=O)c2[nH]nc(C(C)C)c2Br)n1`: 55.91%; `Cc1cccc(N2CCOCC3(C2)CN(c2cncnc2)C(=O)CO3)n1` (configuration not stated): -72.37%. Take `O=C(CN1CCc2onc(-c3ccccc3F)c2C1)NC1CC1`: the “Percent Effect” value amounted to -100.2%. Turning to `CN(C)C(=O)COCC1CN(C2CCC2)Cc2ncn(C)c21.O=C(O)C(F)(F)F.O=C(O)C(F)(F)F` (configuration not stated), the “Percent Effect” value was -81.18%.

With `Cc1nc(CN2CCC3(CCN(Cc4cnn(C)c4)CC3)C2=O)cs1.O=C(O)C(F)(F)F.O=C(O)C(F)(F)F`, the “Percent Effect” value is -122%.

In the case of `Cc1ccc(S(=O)(=O)N2CCC(N3CCCCC3)CC2)cc1C`, the “Percent Effect” value was 64.64%. Take `CN(C)C(=O)CC1CC2(CCN(Cc3cccs3)CC2)c2ccccc21.O=C(O)C(F)(F)F` (configuration not stated): the “Percent Effect” value is 22.44%. Take `O=C(O)c1nc(SCc2ccc(F)cc2)ncc1Br`: the “Percent Effect” value is listed as -159.2%. Next, `Nc1nc(CC(=O)N2CCCC(CCc3cccc(F)c3)C2)cc(=O)[nH]1` (configuration not stated): -43.06%. The value for `CS(=O)(=O)N1CCOCC2(CCN(Cc3ccoc3)CC2)C1.O=C(O)C(F)(F)F` was -77.45%.

Regarding `COc1ccc(F)c(F)c1CN1CC(=O)N(c2ccccc2C)CC1C` (configuration not stated), the “Percent Effect” value is 28.54%. On to `CC(C)N1CCC2(CC1)C(=O)N(c1cccnc1)c1ccc(F)cc12.Cl`, for which the “Percent Effect” value is 64.31%.

For the origin of these results see ChEMBL document CHEMBL3988442, “University of Dundee, Small-Polar-MMV Screening Library” (2021).
